Only some compounds are listed: those with a hit (about 19% of all), similar ones and a draw of the others.
HT1080NT lethal – kills 2HG-producing HT-1080-NT fibrosarcoma cells. HT-1080-NT fibrosarcoma viability, CellTiter-Glo ATP luminescence, 48 h. Potency, µM (doses to about 46.1 µM), for inactives: at the highest dose activity, negative = less viability, usual class: cytotoxic. actives 1.6% (n = 360,000);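 further: NT is the 2HG producing partner of a matched IDH1 knockdown line; potency means the concentration at half of the fitted maximal effect; 0% = DMSO-treated cells and -100% = media-only wells without cells; nearly all actives have a fitted effect of over 55% in size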
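Toxicity toward the 2HG-producing NT line was scored as %Activity, normalised to DMSO and no-cell wells, from CellTiter-Glo luminescence after 48 hours' treatment.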
ELG1 repair inh – blocks ELG1-dependent DNA repair in HEK293T cells | HEK293T ELG1-luciferase reporter, luminescence, 16 h; DNA damage induced by 5-fluorouridine | Potency, µM (highest dose often 46.1 µM), without a hit: at the top dose activity change, negative = inhibition, usual class: inhibitors | actives 2.3% (n = 330,000) | AID 504467; further: potency means the concentration at half of the fitted maximal effect; nearly all actives have a fitted effect of over 55% in size
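Quantitative HTS, concentration-response format. 2,000 cells/well co-treated with 5-fluorouridine and compound, 16 hr in 5% CO2 at 37 °C; ONE-Glo luminescence read after 30 min.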
HT1080 IDH1KD tx – toxicity to HT-1080 IDH1 knockdown cells (counter line) | HT-1080 IDH1 knockdown viability, ATP luminescence, 48 h | Potency, µM (doses to about 46.1 µM), for inactives: top-dose activity, negative = toxicity, most hits filed as cytotoxic | actives 2% (n = 360,000);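 further: potency means the concentration at half of the fitted maximal effect; 0% = DMSO wells and -100% = cell-free medium wells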
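Cytotoxicity counter-line: IDH1KD HT-1080, 48 h, CellTiter-Glo. Curves classed by r2, magnitude and activity.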
TDP1 cell noCPT – qHTS for Inhibitors of human tyrosyl-DNA phosphodiesterase 1 (TDP1): qHTS in cells in absence of CPT; DT40 Tdp1-/- hTDP1 cells, no CPT, ATP luminescence, 48 h; Potency, µM (series often up to 46.2 µM), for inactives: at the top dose activity change, negative = growth inhibition, usual class: inhibitors; actives 15% (n = 420,000); AID 686978, 2013; further: potency means the concentration at half of the fitted maximal effect; nearly all actives have a fitted effect of over 55% in size
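Readout: luminescence from CellTiter-Glo after 30 min in the dark at RT. Cells: DT40 Tdp1-/- with stable hTDP1, 400/well. Exposure: compounds alone, ≥48 hr, 37 °C.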
TDP1 cell CPT – DT40-hTDP1 cell growth loss with CPT. Potency, µM (series often up to 46.2 µM), for the others: at the highest dose activity change, negative = growth inhibition, most hits filed as inhibitors. chicken DT40 Tdp1-/-;hTDP1 cells + 20 nM CPT, ATP luminescence, 48 h. actives 12% (n = 420,000); further: potency means the concentration at half of the fitted maximal effect; nearly all actives have a fitted effect of over 55% in size
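Chicken DT40 Tdp1-/- cells stably complemented with human TDP1 were seeded at 400 cells/well in medium containing 20 nM camptothecin, exposed to pin-transferred compounds, and grown at 37 °C for at least 48 hr. Viability was read as ATP luminescence.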
IL1B secr inh – blocks inflammasome-driven IL-1 beta release. activity change, % at 57.5 µM. actives 4.7% (n = 360,000). THP-1 LPS/ATP IL-1B secretion, AlphaLISA, 16 h; stronger effect = lower value. AID 743279; in the data active means activity change below about -50%; inconclusive means mostly about -30% to -49%
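THP-1 cells pretreated 1 hr with compounds (up to 57.5 uM final), then stimulated with LPS (250 ng/mL final) plus ATP (1.25 mM final); secreted IL-1B measured by AlphaLISA after 16 hr, decreased signal indicating inhibition.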
Active calls of the source: *. Unless noted, the call rests on the fitted dose curve; in most records, active means well fitted curve in the direction sought with a large enough effect; inconclusive means small, poorly fitted or top-dose-only effect, or another doubt; inactive means no such curve, though single readings can be large; an effect the other way counts as inactive or inconclusive. Unless noted, on the % scale 0 is the no-effect control and ±100 the full control effect.

Results for C/C(=N\NC(=O)C(c1ccccc1)c1ccccc1)c1ccccn1 ?
HT1080NT lethal: 9.2µM*; ELG1 repair inh: -24%; HT1080 IDH1KD tx: 5.8µM*; TDP1 cell noCPT: 4.6µM*; TDP1 cell CPT: 4.6µM*; IL1B secr inh: -97*

What do the screens show for `COc1ccc(C(=O)C[C@@H]2OC[C@H](C(C)C)N2S(=O)(=O)c2ccc(C)cc2)cc1OC`?
HT1080NT lethal: 0%; HT1080 IDH1KD tx: -8%; TDP1 cell noCPT: inconclusive; TDP1 cell CPT: inconclusive; IL1B secr inh: -12

What do the screens show for `Cc1cc(C)c(Cn2c3ccccc3c3cnn(CC(=O)NCCCc4ccccc4)c(=O)c32)c(C)c1`?
TDP1 cell noCPT: 21µM*; TDP1 cell CPT: 18µM*

Results for C=CC[n+]1ccc(/C=C2\C=Cc3cc(C)ccc3N2CC)c2ccccc21 ?
HT1080NT lethal: 5.8µM*; ELG1 repair inh: 1.3µM*; HT1080 IDH1KD tx: 4.1µM*; TDP1 cell noCPT: 0.21µM*; TDP1 cell CPT: 0.29µM*; IL1B secr inh: -66*

How did COc1ccc(/C=N/Nc2nccnc2Cl)c(OC)c1 do in these assays?
HT1080NT lethal: -14%; ELG1 repair inh: inconclusive; HT1080 IDH1KD tx: -10%; TDP1 cell noCPT: -14%; TDP1 cell CPT: 5%; IL1B secr inh: -14

How did Cc1cccc2sc(N(CCCN(C)C)C(=O)c3ccc4ncsc4c3)nc12 do in these assays?
HT1080NT lethal: 4%; ELG1 repair inh: inconclusive; HT1080 IDH1KD tx: -2%; TDP1 cell noCPT: inconclusive; TDP1 cell CPT: inconclusive; IL1B secr inh: inconclusive

Results for Cc1ccc(NC(=S)NC(CO)C(O)c2ccc([N+](=O)[O-])cc2)cc1 (stereo unspecified) ?
HT1080NT lethal: 12%; ELG1 repair inh: 4%; HT1080 IDH1KD tx: 11%; TDP1 cell noCPT: -18%; TDP1 cell CPT: 26%; IL1B secr inh: 1

How did Cc1cccc(Cn2nnc3c(=O)[nH]c(C4CCCN(C(=O)c5ccc(C(C)(C)C)cc5)C4)nc32)c1 (stereo unspecified) do in these assays?
TDP1 cell noCPT: 21µM*; TDP1 cell CPT: inconclusive

Results for COc1ccc2oc(=O)cc(-c3cc4cccc(OC)c4o3)c2c1 ?
HT1080NT lethal: 8%; ELG1 repair inh: 4%; HT1080 IDH1KD tx: 3%; TDP1 cell noCPT: 5%; TDP1 cell CPT: -9%; IL1B secr inh: 26

Results for CC(Oc1ccc(F)cc1)C(=O)NCC1(N(C)C)CCCCC1 (stereo unspecified) ?
TDP1 cell noCPT: 1%; TDP1 cell CPT: -3%

What do the screens show for `O=C(C1CCC1)N1CCCc2cc(S(=O)(=O)N3CCN(c4ccccc4)CC3)ccc21`?
HT1080NT lethal: 0%; ELG1 repair inh: -1%; HT1080 IDH1KD tx: 0%; TDP1 cell noCPT: inconclusive; TDP1 cell CPT: 18µM*; IL1B secr inh: -3

What do the screens show for `O=C(COC(=O)CCC(=O)c1cccs1)NC1CCCCC1`?
HT1080NT lethal: -7%; ELG1 repair inh: -2%; HT1080 IDH1KD tx: -2%; TDP1 cell noCPT: 20%; TDP1 cell CPT: 0%; IL1B secr inh: 0

How did CCCCCCOc1ccc(OC(=O)c2ccncc2)cc1 do in these assays?
HT1080NT lethal: inconclusive; ELG1 repair inh: inconclusive; HT1080 IDH1KD tx: 16µM*; TDP1 cell noCPT: 23µM*; TDP1 cell CPT: 13µM*; IL1B secr inh: 12
